Data taken from PubChem BioAssay AID504692 (The Scripps Research Institute Molecular Screening Center, 2011).
Out of some 340,000 compounds screened, about 2,000 (0.59%) were called active. Cut-off read from the data, not from the text of the source: active = activation mostly above about 9.5% (no sharp cut-off); inactive = mostly below about 7.6%. Many of the other results were omitted from the sample, so actives are more common in it than they were.

biological target: 5-hydroxytryptamine receptor 5A (Homo sapiens) (UniProt P47898); assay: HTR5A agonists in luminescence cell assay, primary screen, counter-screen for OPRM1-OPRD1 heterodimer agonist project, full-deck HTS (AID 504692); conditions: cell-based, at 9.3 µM, active compounds read high;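 note: 0% = cells with vehicle only and 100% = reference agonist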
Sequence (P47898 whole entry, looked up): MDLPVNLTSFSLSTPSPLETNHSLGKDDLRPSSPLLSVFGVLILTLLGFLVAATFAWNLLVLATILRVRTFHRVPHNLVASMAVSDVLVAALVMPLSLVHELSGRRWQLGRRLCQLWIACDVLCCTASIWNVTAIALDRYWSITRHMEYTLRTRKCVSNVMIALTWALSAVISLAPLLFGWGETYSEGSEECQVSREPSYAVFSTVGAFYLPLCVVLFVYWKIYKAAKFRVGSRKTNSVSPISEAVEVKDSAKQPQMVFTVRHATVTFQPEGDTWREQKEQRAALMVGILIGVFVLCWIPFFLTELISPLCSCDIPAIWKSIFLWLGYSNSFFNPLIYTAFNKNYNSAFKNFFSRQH

Row | SMILES | activation
1 | CCN(CC)CCNS(=O)(=O)c1ccc(/C=C/C(=O)O)cc1 | 6.16% (inactive)
2 | CCOc1ccc(CN(Cc2ccco2)C(c2cccs2)c2nnnn2C(C)(C)C)cc1 (configuration not stated) | -2.19% (inactive)
3 | Cc1ccc(S(=O)(=O)/N=C(/Nc2ccc3[nH]c(=O)[nH]c3c2)c2ccccc2)cc1 | 3.44% (inactive)
4 | CCOC(=O)C1=C(CC)Nc2ccccc2N=C1N | 2.67% (inactive)
5 | CCSc1nc(-c2ccc(OC)cc2)cc(-c2ccc(OC)cc2)c1C#N | 0.07% (inactive)
6 | Cc1ccc(CNC(=O)C2CCCN2C(=O)NCc2ccccc2)cc1 (configuration not stated) | -0.36% (inactive)
7 | O=C(C1CCCO1)N1CCN(S(=O)(=O)c2ccc(Br)cc2)CC1 (configuration not stated) | 1.59% (inactive)
8 | COc1ccc(S(=O)(=O)Nc2cccnc2)c(Cl)c1Cl | -1.41% (inactive)
9 | Cc1cc(NC(=O)COc2ccc([N+](=O)[O-])cc2)no1 | -2.97% (inactive)
10 | O=C(NCc1cc(F)cc(C(F)(F)F)c1)C1CCC(=O)N(C2CCCC2)C1 (configuration not stated) | 2.09% (inactive)
11 | CN(C)/C=C/C(=O)c1cnc2sccn2c1=O | 0.28% (inactive)
12 | CCc1ccccc1N1C(=O)C2C3CC(=O)C(c4ccccc43)C2C1=O (configuration not stated) | 10.2% (active)
13 | Cc1cc(OCCN2CCCC2)ccc1C(C)C | 8.01% (inactive)
14 | C/C(=N\NC(=S)NC1CCCCC1)c1ccc(C)o1 | 6.64% (inactive)
15 | COC(=O)CSc1nnc(-c2cccnc2)o1 | 0.3% (inactive)
16 | Cc1ccc(CCC(=O)Nc2ncc(Cc3cc(Cl)ccc3Cl)s2)o1 | 17.4% (active)
17 | CCOc1cc(N2CCOCC2)c(OCC)cc1NC(=O)c1ccc(C)s1 | 0.66% (inactive)
18 | CCCCOc1ccc(NC(=O)CSCC(=O)OCC)cc1 | -1.74% (inactive)
19 | CC[C@]12c3[nH]c4cc(CCC(=O)N(C)C)ccc4c3CCN1C(=O)[C@@H](CC(=O)NCCCN(C)C)C[C@@H]2C(=O)N1CCN(C(=O)c2ccco2)CC1 | 4.2% (active)
20 | CCOc1ccc(C(=O)Nc2ccc(S(=O)(=O)Nc3cc(C)on3)cc2)cc1 | 5.44% (inactive)
21 | COC(=O)c1ccc(NCc2cc(O)ccc2O)cc1 | 6.1% (inactive)
22 | CC1(C)Cc2cccc(OCC(N)=O)c2O1 | -7.5% (inactive)

Row | SMILES | activation
23 | CCOC(=O)CNC(=O)CSc1nnc(-c2cccc(OC)c2)n1CC | 1.82% (inactive)
24 | COC(=O)c1c(-c2ccsc2)oc2ccc(-c3cc(OC)c(OC)c(OC)c3)cc12 | 6.62% (inactive)
25 | CCCN(CC1CC1)C(=S)NC(=O)c1ccccc1Br | -3.6% (inactive)
26 | CCN1CCN(C(=O)/C=C\C(=O)O)CC1 | 2.72% (inactive)
27 | CCC(C)(C)NC(=O)CN(C(=O)CCC(=O)Nc1cc(C)ccn1)c1ccc2c(c1)OCCO2 | 2.5% (inactive)
28 | Cc1ccc(/C=C2\CCn3c2nc2cc(C(=O)O)ccc2c3=O)c(C)c1 | 14.2% (active)
29 | CC(C)(C)c1ccc(C(=O)N2CCC(C(=O)N3CCCCC3)CC2)cc1 | 5.42% (inactive)
30 | Cc1ccc(S(=O)(=O)N(Cc2cccc([N+](=O)[O-])c2)C(=O)N2CCN(C)CC2)cc1 | 0.8% (inactive)
31 | CC1CCC2CCCCC2N1C(=O)c1cc([N+](=O)[O-])cc([N+](=O)[O-])c1 (configuration not stated) | 4.16% (inactive)
32 | Fc1ccccc1OCCSc1nc2ccccc2o1 | 4.15% (inactive)
33 | c1ccc(-n2nc3ccccc3n2)cc1 | 15.4% (active)
34 | Cc1ccc(NS(=O)(=O)c2cccs2)cc1S(=O)(=O)N1CCCCCC1 | 0.15% (inactive)
35 | Cc1cccc2sc(N(CCCN(C)C)C(=O)CCS(=O)(=O)c3ccccc3)nc12 | 23.6% (active)
36 | COC(=O)c1c(CCl)noc1C(=O)NC(C)C | 2.61% (inactive)
37 | O=C(CCNS(=O)(=O)c1ccccc1C(F)(F)F)NCc1ccc2c(c1)OCO2 | -3.01% (inactive)
38 | COc1ccc(-n2nc3c(N4CCC(C(=O)NCc5ccccc5)CC4)nnc(C)c3c2C)cc1 | -1.31% (inactive)
39 | Cc1cnc(C(=O)N2CCCC(N3CCN(c4ccccc4F)CC3)C2)cn1 (configuration not stated) | 5.27% (inactive)
40 | CCc1ccc(C2N3CC4([N+](=O)[O-])CN2CC([N+](=O)[O-])(C3)C4(C)C)cc1 (configuration not stated) | 2.6% (inactive)
41 | COc1ccccc1CNS(=O)(=O)CC12CCC(CC1=O)C2(C)C (configuration not stated) | -5.29% (inactive)
42 | CC(CNS(=O)(=O)c1ccc(Br)cc1)CN(C)C (configuration not stated) | 0.38% (inactive)
43 | CCn1nnc(NC(=O)c2cc(Cl)c(OC)c(Cl)c2)n1 | -6.18% (inactive)
44 | Cc1cccc(/C=N/NC(=O)CNc2cccc3ccccc23)n1 | 2.33% (inactive)

Row | SMILES | activation
45 | CCc1cccc(C)c1NS(=O)(=O)c1c(C)nc2sccn2c1=O | 0.59% (inactive)
46 | CCN(CC)CCNC(=O)c1ccc(NC(=O)c2cc(-c3ccncc3)nc3ccccc23)cc1 | 2.22% (inactive)
47 | COc1ccc(C(=O)NC(=S)Nc2ccccc2N2CCN(S(C)(=O)=O)CC2)cc1OC | -1.57% (inactive)
48 | CC1(C)Cc2cccc(OCC(=O)NCc3ccccc3)c2O1 | 0.71% (inactive)
49 | Cc1ccc(/C([O-])=C(/C(=S)NCc2ccco2)[n+]2ccccc2)cc1[N+](=O)[O-] | 0.24% (inactive)
50 | Cc1ccc2c(C)c(C(=O)N3CCC(N4CCC(C(=O)NC5CC5)CC4)CC3)oc2c1 | -4.49% (inactive)
51 | CCOC(=O)C1=C(O)/C(=C/c2ccc(OCC(=O)Nc3ccc(C)cc3)cc2)N=C1C | 23.3% (active)
52 | O=C(OC12CC3CC(CC(C3)C1)C2)c1ccc(NCc2cc(O)ccc2O)cc1 | 21.4% (active)
53 | COc1ccc(CNc2nccs2)cc1 | -2.48% (inactive)
54 | O=S(=O)(c1ccc(Sc2nnc3ccccn23)nc1)N1CCOCC1 | 2.94% (inactive)
55 | Cc1c(C(=O)OCC(=O)N2CCCC2=O)oc2ccccc12 | 17.4% (active)
56 | CC1CCN(S(=O)(=O)c2ccc3c(ccn3CC(=O)O)c2)CC1 | 9.91% (active)
57 | Cc1ccc2nc(-c3ccc(SCC(=O)Nc4cc(C)on4)nc3)[nH]c2c1 | -0.96% (inactive)
58 | Cc1ccc2c(c1)C(c1ccccc1)N(C(=O)c1ccc(F)cc1)CC(=O)N2 (configuration not stated) | -1.42% (inactive)
59 | CC1C(=O)N(Cc2ccccc2)c2ccccc2N1C(=O)c1ccccc1 (configuration not stated) | 0.41% (inactive)
60 | Cc1ccccc1CN1CCN(CC(=O)NCc2ccccn2)C1=O | 16.8% (active)
61 | CCSc1nnc(-c2cc3c(s2)-c2ccccc2CC3)o1 | -1.94% (inactive)
62 | COc1ccc(-c2nc(CS(=O)(=O)CC(=O)NCc3cccc(Br)c3)c(C)o2)cc1 | 4.07% (inactive)
63 | CNC(=S)N/N=C/c1ccc(OCc2ccccc2)c(Br)c1 | 14.9% (active)
64 | O=C(Nn1cnnc1)c1cc(Cl)ccc1Cl | -1.93% (inactive)
65 | Cc1c(OC(C)C(=O)NCC2CCC(C(=O)O)CC2)ccc2c1oc(=O)c1ccccc12 (configuration not stated) | 1% (inactive)
66 | CCOC(=O)c1c(NC(=O)NC(C)(C)C)sc2c1CCN(C)C2 | -2.16% (inactive)

Row | SMILES | activation
67 | COc1ccc(N)c(C)c1 | 0.27% (inactive)
68 | C#CCOCCOCCOCCNc1nc(N2CCN(C(=O)Cn3cc(CCO)nn3)CC2)nc(N2CCN(C(=O)Cn3cc(CCCN=C(N)N)nn3)CC2)n1 | -2.92% (inactive)
69 | CCCCCCCCCCOC(=O)Cn1c(COc2ccc(C)cc2)[n+](C)c2ccccc21 | 9.74% (active)
70 | O=S(=O)(NCc1cccnc1)c1ccc(Cl)nc1 | -5.88% (inactive)
71 | COc1ccc(S(=O)(=O)N2CCC(C(=O)NCCC(=O)NCc3cccc(OC)c3)CC2)cc1 | -0.19% (inactive)
72 | Cc1cccc(OCCC(=O)Nc2ccccc2C(N)=O)c1 | 1.89% (inactive)
73 | CCCCCCCCn1c2c(c(=N)c3c1CCC3)CCCC2 | 12.5% (active)
74 | CCOC(=O)C1CSC(CC(=O)Nc2ccc(OCC)cc2)C(=O)N1 (configuration not stated) | -5.17% (inactive)
75 | COc1ccc(-c2ccc3c(c2)[C@@H]2C[C@H](N(C)S(=O)(=O)c4ccccc4)[C@H]([C@H](C)O)C(=O)N2CC3)cc1 | 2.65% (inactive)
76 | Cc1csc2nc(COC(=O)c3cccc(N(C)C)c3)cc(=O)n12 | -1.39% (inactive)
77 | CCCNC(=S)N1CCCC(c2nc3ccccc3[nH]2)C1 (configuration not stated) | 2.29% (inactive)
78 | COc1cc(OC)c(-n2cc(-c3ccc(Cl)cc3)[nH]c2=O)cc1Cl | 5.5% (inactive)
79 | CC(NC(=O)COc1ccc(-c2ccccc2)cc1)C1CCCO1 (configuration not stated) | 4.73% (inactive)
80 | O=C(COC(=O)CSc1nnc(-c2ccc(Cl)cc2)o1)Nc1cc(Cl)cc(Cl)c1 | 0.33% (inactive)
81 | CC(=O)N1CCN(S(=O)(=O)c2c(F)cc(F)c(Cl)c2F)CC1 | 11.6% (active)
82 | O=C(CN1C(=O)C2C3C=CC(C3)C2C1=O)NCCc1ccccc1Cl (configuration not stated) | -1.28% (inactive)
83 | N#CCCN(C(=O)COC(=O)c1ccc(S(=O)(=O)N2CCCCCC2)cc1)c1ccccc1 | -3.52% (inactive)
84 | Cc1cccc(OCC(=O)Nc2ccccc2F)c1 | 0.76% (inactive)
85 | O=C(CCc1nnc(Cc2ccc3c(c2)OCO3)o1)NCCc1ccccc1Cl | 10.7% (active)
86 | CCOc1ccc(CCNC(=O)C(CC)n2nc(C)n3c(cc4sccc43)c2=O)cc1OCC (configuration not stated) | 8.13% (inactive)
87 | CCc1nn(CCCC(=O)Nc2ccc(C)cc2C)c(=O)c2cc3occc3n12 | 0.19% (inactive)
